One test deals with T1, MST1.
T1 construct: gene STK4
As to conditions: concentration: 1 μM, replicates: in singlicate, n = 1.

Another test has as its system T2, MST2.
T2 construct: gene STK3
To be noted: concentration: 1 μM, replicates: in singlicate; n = 1.

For the next test, the system named is T3, MST3.
T3 construct: gene STK24
To be noted: concentration: 1 μM, replicates: in singlicate, n = 1.

The test system of another test is MST4. As to conditions: concentration: 1 μM, replicates: in singlicate, n = 1.
The subject of another test is MTOR. As to conditions: concentration: 1 μM, replicates: in singlicate, n = 1.
Another test has as its system MUSK. As to conditions: concentration: 1 μM, replicates: in singlicate; n = 1.
In a further test the test system is MYLK2. To be noted: concentration: 1 μM, replicates: in singlicate, n = 1.
In the next test the test system is MYLK4. To be noted: concentration: 1 μM, replicates: in singlicate, n = 1.
The next test concerns MYLK. As to conditions: concentration: 1 μM, replicates: in singlicate, n = 1.
Another test has as its system MYO3A. As to conditions: concentration: 1 μM, replicates: in singlicate, n = 1.
Another test deals with MYO3B. As to conditions: concentration: 1 μM, replicates: in singlicate, n = 1.
Another test relates to T4, NDR1.
T4 construct: gene STK38
To be noted: concentration: 1 μM, replicates: in singlicate, n = 1.

A further test deals with NDR2. To be noted: concentration: 1 μM, replicates: in singlicate, n = 1.
A further test deals with NEK10. To be noted: concentration: 1 μM, replicates: in singlicate; n = 1.
In a further test the test system is NEK11. To be noted: concentration: 1 μM, replicates: in singlicate; n = 1.
The next test concerns NEK1. As to conditions: concentration: 1 μM, replicates: in singlicate, n = 1.
In a further test the test system is NEK2. As to conditions: concentration: 1 μM, replicates: in singlicate, n = 1.
The next test relates to NEK3. As to conditions: concentration: 1 μM, replicates: in singlicate, n = 1.
A further test concerns NEK4. As to conditions: concentration: 1 μM, replicates: in singlicate; n = 1.
Another test deals with NEK5. As to conditions: concentration: 1 μM, replicates: in singlicate, n = 1.

SMILES strings stand for the structures. Values joined by “and” are separate entries in the source; they are usually repeats but may differ in a detail not shown here. Equal entries are not always repeated. Where two headings read alike, the source gives them in different places.
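Further: KINOMEscan kinase panel screen.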

Take `Cc1cccc(Cn2ccn3c(=O)cc(N4CCOCC4)nc23)c1` [GSK2297542]: the “%Inh” value was determined as 7% in the test on MST1; 0% in the test on MST2; 23% with MST3; 0% with MST4; 17% in the test on MTOR; 2% in the test with MUSK. Moreover, the “%Inh” value is 4% with MYLK2; 6% in the test on MYLK4; 41% in the test with MYLK; 11% in the test on MYO3A; 0% in the test on MYO3B; 33% in the test with NDR1. Also, the “%Inh” value in the test on NDR2 came to 0%; in the test on NEK10 it was 14%; with NEK11, 6%; in the test on NEK1, 12%; with NEK2 it was 15%; in the test with NEK3 it was 15%. In addition, the figures for the “%Inh” value with NEK4 and with NEK5 were 16% and 19%, respectively.

Turning to `CCc1nc(-c2cccc(C)c2)c(-c2ccnc(NCc3ccccc3)c2)s1`, the “%Inh” value with MST1 is 4%; in the test with MST2, 0%; in the test on MST3 it was 4%; in the test with MST4, 0%; in the test with MTOR, 12%; with MUSK, 12%. Besides, the “%Inh” value with MYLK2, with MYLK4, with MYLK, in the test on MYO3A, with MYO3B and in the test on NDR1 was 0% each time. Moreover, the “%Inh” value with NDR2 is 0%; in the test with NEK10, 0%; with NEK11 it was 0%; in the test on NEK1, 7%; in the test with NEK2, 0%; in the test on NEK3, 24%. Further, the “%Inh” value in the test on NEK4 and in the test with NEK5 was 0% in each case.

For `O=C(NCCNc1ccnc(Nc2ccc(F)cc2)n1)Nc1ccccc1F` [GSK1379880], the “%Inh” value in the test with MST1 worked out at 0%; with MST2, 0%; in the test on MST3 it was 0%; in the test with MST4, 0%; with MTOR, 10%; in the test with MUSK, 5%. For the same compound, the “%Inh” value is given as 1% in the test with MYLK2; 0% in the test on MYLK4; 9% in the test with MYLK; 0% with MYO3A; 0% in the test with MYO3B; 0% in the test with NDR1. Further, the “%Inh” value with NDR2 came out at 0%; in the test with NEK10 it was 12%; in the test on NEK11, 0%; in the test on NEK1 it was 0%; in the test with NEK2, 0%; in the test with NEK3, 11%. Moreover, the “%Inh” value in the test on NEK4 was 15%; in the test on NEK5, 0%.

In the case of `[2H]C([2H])(c1cccc(C(F)(F)F)c1C)n1ccn2c(=O)nc(N3CCOCC3)cc12` [GSK2336394], the “%Inh” value in the test with MST1 came out at 2%; in the test on MST2, 0%; in the test with MST3, 11%; with MST4 it was 0%; in the test with MTOR it was 18%; in the test with MUSK, 8%. For the same compound, the “%Inh” value stood at 0% in the test on MYLK2; 0% in the test with MYLK4; 12% in the test on MYLK; 4% with MYO3A; 0% in the test with MYO3B; 0% in the test with NDR1. For the same compound, the “%Inh” value is given as 0% in the test with NDR2; 7% in the test with NEK10; 0% in the test with NEK11; 0% with NEK1; 0% in the test on NEK2; 1% in the test with NEK3. Besides, the “%Inh” value was found to be 27% in the test with NEK4 and 4% in the test with NEK5.

For the compound `Cn1ccc2ncnc(Oc3ccc(NC(=O)Nc4ccncc4)c(Cl)c3)c21`, the “%Inh” value came out at 0% in the test on MST1; 0% in the test on MST2; 0% with MST3; 0% in the test on MST4; 11% in the test on MTOR; 0% in the test with MUSK. The “%Inh” value in the test on MYLK2 is given as 11%; with MYLK4, 0%; with MYLK, 0%; in the test with MYO3A it was 14%; in the test on MYO3B, 13%; with NDR1 it was 0%. Also, the “%Inh” value was 17% in the test on NDR2; 14% in the test with NEK10; 0% with NEK11; 0% in the test on NEK1; 0% with NEK2; 24% in the test on NEK3. Moreover, the results for the “%Inh” value in the test on NEK4 and in the test with NEK5 were 0% and 3%, respectively.

`COc1ccc(CNC(=O)NC2CCN(c3ccnc(Nc4ccc(OC)cc4)n3)C2)cc1` (stereo not shown) [GSK1379727]: the “%Inh” value amounted to 0% in the test with MST1; 0% with MST2; 0% with MST3; 0% in the test with MST4; 13% in the test with MTOR; 7% with MUSK. The “%Inh” value in the test with MYLK2 came out at 8%; in the test with MYLK4 it was 0%; in the test with MYLK, 22%; with MYO3A, 18%; in the test with MYO3B it was 0%; in the test with NDR1, 0%. The “%Inh” value with NDR2 worked out at 42%; in the test with NEK10, 15%; in the test on NEK11, 11%; in the test with NEK1, 0%; in the test on NEK2, 0%; with NEK3, 8%. Besides, the figures for the “%Inh” value in the test on NEK4 and in the test on NEK5 were 12% and 13%, respectively.

Turning to `Cn1cc(-c2ccc3c(c2)CCN3C(=O)Cc2ccccc2Cl)c2c(N)ncnc21` [GSK2608885], the “%Inh” value was determined as 95.3% with MST1; 64% in the test with MST2; 30% in the test on MST3; 13% in the test with MST4; 8% in the test on MTOR; 29% with MUSK. In addition, the “%Inh” value in the test on MYLK2 is 8%; in the test with MYLK4, 2%; with MYLK, 12%; in the test with MYO3A, 34%; in the test with MYO3B, 33%; in the test with NDR1, 21%. Besides, the “%Inh” value in the test with NDR2 worked out at 0%; with NEK10 it was 0%; in the test with NEK11, 0%; in the test on NEK1 it was 0%; in the test on NEK2, 79%; in the test on NEK3 it was 0%. In addition, the “%Inh” value in the test with NEK4 is reported as 5%; with NEK5, 7%.

Turning to `N#Cc1ccc(-c2cc(-c3c[nH]nc3-c3ccccn3)ccn2)cc1` [GW693028], the “%Inh” value in the test on MST1 was found to be 4%; with MST2, 0%; in the test on MST3, 0%; in the test with MST4, 0%; in the test with MTOR, 14%; in the test on MUSK, 0%. Moreover, the “%Inh” value stood at 0% in the test with MYLK2; 0% in the test on MYLK4; 8% with MYLK; 15% in the test on MYO3A; 0% in the test with MYO3B; 14% in the test with NDR1. In addition, the “%Inh” value turned out to be 0% in the test with NDR2; 11% in the test with NEK10; 5% in the test with NEK11; 0% in the test with NEK1; 0% in the test with NEK2; 8% in the test with NEK3. Further, the “%Inh” value stood at 20% in the test on NEK4 and 5% in the test with NEK5.

In the case of `Cl.Cl.Cl.Fc1ccc(-c2ncn(C3CCNCC3)c2-c2ccnc(Nc3ccccc3)n2)cc1` [SB-238039], the “%Inh” value is 82% and 69% with MST1 (1 µM); 0% in the test on MST2; 12% and 46% with MST3 (1 µM); 44% and 0% with MST4 (1 µM); 22% and 0% with MTOR (1 µM); 0% in the test on MUSK. Also, the “%Inh” value is 43% and 30% in the test with MYLK2 (1 µM); 6% and 0% in the test on MYLK4 (1 µM); 0% and 22% in the test with MYLK (1 µM); 4% and 10% with MYO3A (1 µM); 20% and 21% in the test with MYO3B (1 µM); 37% and 6% with NDR1 (1 µM). The “%Inh” value with NDR2 (1 µM) is 8% and 0%; in the test with NEK10, 0%; with NEK11, 0%; in the test on NEK1 (1 µM), 15% and 0%; in the test with NEK2 (1 µM), 0% and 2%; in the test with NEK3 (1 µM) it was 23% and 29%. Moreover, the “%Inh” value is 0% in the test on NEK4; 0% and 15% in the test with NEK5 (1 µM).

Consider `Nc1nccc(-c2c(-c3ccc(F)cc3)ncn2C2CCN(CC(F)(F)F)CC2)n1` [SB-236560], for which the “%Inh” value was 96.9% in the test on MST1; 0% with MST2; 0% with MST3; 0% with MST4; 0% in the test on MTOR; 22% in the test with MUSK. Besides, the “%Inh” value in the test with MYLK2 was 0%; in the test with MYLK4, 0%; with MYLK it was 1%; with MYO3A it was 0%; in the test on MYO3B it was 0%; in the test with NDR1 it was 38%. Also, the “%Inh” value is recorded as 0% with NDR2; 42% with NEK10; 0% with NEK11; 0% in the test with NEK1; 0% in the test on NEK2; 24% in the test on NEK3. Besides, the figures for the “%Inh” value with NEK4 and in the test on NEK5 were 0% and 16%, respectively.

As to `C[C@@H](Oc1cc(-n2cnc3ccc(NC(=O)NC(C)(C)C)cc32)sc1C(N)=O)c1ccccc1Cl` [GSK346294], the “%Inh” value in the test with MST1 is on record as 12%; in the test with MST2, 0%; with MST3, 13%; in the test on MST4, 0%; in the test on MTOR it was 31%; with MUSK, 6%. For the same compound, the “%Inh” value in the test with MYLK2 came out at 0%; with MYLK4, 1%; in the test with MYLK it was 23%; in the test on MYO3A, 35%; in the test on MYO3B it was 0%; in the test with NDR1 it was 17%. Moreover, the “%Inh” value with NDR2 is 17%; in the test with NEK10, 0%; with NEK11 it was 0%; with NEK1, 0%; in the test with NEK2, 5%; in the test with NEK3 it was 5%. Further, the entries for the “%Inh” value with NEK4 and with NEK5 were 0% and 26%, respectively.

The values are drawn from paper PMC5540273 (PLoS ONE, 2017).
